Measurements reported in PubChem BioAssay AID652042 (Broad Institute, 2013).
Hit rate of the full screen: of about 1,100 compounds, about 350 (32%) were called active. These entries were drawn from the full list. Results with a measured potency or affinity are listed apart. Values without a mark were called inactive. No rule for the calls is given here.

experiment: CEM21 lymphoblast cell cytotoxicity, dose response, cytotoxicity control for viral fusion inhibitor project, CellTiter-Glo luminescence, cherry-picked (AID 652042); conditions: CEM21 cells viability, CellTiter-Glo ATP luminescence, 24 h; series mostly up to 35 µM; activity change, negative = cytotoxicity: at the top concentration

Compound | activity change, negative = cytotoxicity
O=C1c2cccnc2C(Nc2ccc(S(=O)(=O)N3CCCCC3)cc2)N1Cc1ccccc1 (centres undefined) | -1.7%
CCc1ccc(C(=O)CN2C(=O)NC(C)(c3ccc(C)cc3)C2=O)cc1 (centres undefined) | -3.88%
Nc1ccc(S(=O)(=O)c2ccc(N3CCOCC3)c(N)c2)cc1 | -0.149%
CN(C)CC(=O)Nc1ccc2c(c1)[C@H]1C[C@H](CC(=O)NCc3cccc(F)c3)O[C@@H](CO)[C@H]1O2 | 3.37%
COc1ccc(OC)c(NC(=O)COc2ccc3c(c2)CCC3)c1 | -4.42%
Cc1ccc(C(C(=O)NC(C)(C)C)N(Cc2cccs2)C(=O)c2csnn2)cc1 (centres undefined) | -7.49%
O=C(C[C@H]1C[C@H]2c3cc(NC(=O)C4CCC4)ccc3O[C@H]2[C@H](CO)O1)NCc1ccc2c(c1)OCO2 | -5.87%
COCCNC(=O)C[C@@H]1C[C@H]2c3cc(N(C)C)ccc3O[C@H]2[C@@H](CO)O1 | -4.55%
O=C(C[C@@H]1C[C@H]2c3cc(NC(=O)C4CCOCC4)ccc3O[C@H]2[C@@H](CO)O1)NCc1ccccc1 | 3.13%
O=C(C[C@@H]1C[C@@H]2c3cc(NC(=O)C4CCC4)ccc3O[C@@H]2[C@@H](CO)O1)NCc1ccc2c(c1)OCO2 | -2.71%
O=C(C[C@H]1C[C@@H]2c3cc(NS(=O)(=O)c4ccc(F)cc4)ccc3O[C@@H]2[C@H](CO)O1)NCCc1ccccc1 | -9.09%
O=C(C[C@H]1C[C@H]2c3cc(NS(=O)(=O)c4ccc(F)cc4)ccc3O[C@H]2[C@@H](CO)O1)NCc1ccccc1F | -12.4%
CCOC(=O)[C@H]1[C@H]2COc3ccccc3[C@@H]2N2C(=O)c3c(C)cc(C)cc3NC(=O)[C@@]12C | -6.54%
O=C(C[C@@H]1C[C@@H]2c3cc(NC(=O)C4CCOCC4)ccc3O[C@@H]2[C@H](CO)O1)NCc1ccccc1F | -0.819%
Cc1ccc(S(=O)(=O)N(C)c2ccc(C(=O)N3CCN(Cc4ccc5c(c4)OCO5)CC3)cc2)cc1 | -23%
CCC1(c2ccccc2)NC(=O)N(CC(=O)Nc2cc(S(=O)(=O)N3CCCCC3)ccc2OC(C)C)C1=O (centres undefined) | 2.14%
c1ccc2c(c1)OCC(c1csc3ncnc(N4CCOCC4)c13)O2 (centres undefined) | -16.5%
COc1ccc([C@@H]2[C@@H]3C(=O)N(C(C)(C)C)C(=O)[C@@H]3[C@]3(CC(C)C)C(=O)N(c4ccccc4)C(=O)N23)cc1 | -2.8%
CC12CC3CC(C)(C1)CC(C(=O)NCc1ccncc1)(C3)C2 | -0.744%
CCS(=O)(=O)N[C@H]1CC[C@@H](CC(=O)NCc2ccc(Cl)cc2)O[C@@H]1CO | -7.14%
CCc1ccc([C@H]2[C@@H]3C(=O)C[C@@H]4C(=O)N(Cc5ccccc5)C(=O)[C@@H]4[C@@H]3CN2S(=O)(=O)c2ccc(C)cc2)cc1 | -8.07%

Compound | activity change, negative = cytotoxicity
CC(=O)c1c(O)cc2c3c1OC(C)(C)C1CCC(C)(CC31)O2 (centres undefined) | -10.6%
Cc1nc2ccccc2n1CC(=O)NCc1ccccc1 | -8.14%
CCS(=O)(=O)N1Cc2ccccc2CC1C(=O)NC(C)C12CC3CC(CC(C3)C1)C2 (centres undefined) | -11.2%
CCOC(=O)[C@@H]1[C@H]2COc3ccc(Br)cc3[C@@H]2N2C(=O)N(c3ccc(F)cc3)C(=O)[C@@]12C | -19.4%
CCOC(=O)[C@@H]1[C@H]2COc3cc(OC)ccc3[C@H]2N2C(=O)N(c3cccc(F)c3)C(=O)[C@@]12C | -1.64%
O=C(C[C@@H]1C[C@H]2c3cc(NC(=O)Nc4ccccc4)ccc3O[C@H]2[C@H](CO)O1)NCc1cccnc1 | -0.189%
Cc1ccc(S(=O)(=O)N2CCN(S(=O)(=O)c3ccc(C)cc3)C2c2ccccc2)cc1 | -6.37%
c1ccc(CSc2nnc([C@@H]3CCCN3)o2)cc1 | -2.9%
O=C(C1CCCCC1)N1CCCC(c2nc3c(nnn3Cc3ccccc3)c(=O)[nH]2)C1 (centres undefined) | -0.473%
CCN(C[C@H]1N[C@@](CC)(C(=O)OC)[C@H]2C(=O)N(Cc3ccccc3)C(=O)[C@@H]12)S(=O)(=O)c1ccc(C)cc1 | -12.5%
CCN(C[C@H]1N[C@@](C)(C(=O)OC)[C@H]2C(=O)N(Cc3ccccc3)C(=O)[C@@H]12)S(=O)(=O)c1ccc(C)cc1 | -0.762%
O=C(c1ccc(Cl)cc1)N1CCCCC(Sc2nnc(-c3ccc4c(c3)OCO4)o2)C1=O (centres undefined) | -2.73%
Cc1cc(C)c(S(=O)(=O)N2CCN=C2c2ccccc2)cc1C | -9.27%
c1ccc2c(N3CCCCC3)ncnc2c1 | -7.9%
CC(C)[C@H](CN(N=O)[C@@H](Cc1ccccc1)CN(C)N=O)N(CCc1ccccc1)N=O | -21.7%
Cc1ccccc1-n1c(=O)c2ccccc2n2cnnc12 | 2.85%
COc1ccc(NC(=O)C(=O)NCC2CCCN2S(=O)(=O)c2cccs2)cc1 (centres undefined) | -23.2%
COc1ccc(C(=O)NCCc2ccc(Cl)cc2)cc1S(=O)(=O)N1CCCCC1C (centres undefined) | -24%
O=C(CN(c1cc(C(F)(F)F)ccc1Cl)S(=O)(=O)c1ccccc1)NCc1cccnc1 | -6.14%
CC(C)(C)N1C(=O)[C@H]2[C@@H](c3ccc(Br)cc3)N3C(=O)N(c4ccccc4)C(=O)[C@@]3(C)[C@H]2C1=O | -1.59%
COc1ccc(Nc2ncc(C(=O)N3CCN(c4ccc(F)cc4)CC3)c3ccccc23)cc1 | -15.8%

Compound | activity change, negative = cytotoxicity
CO[C@H]1CN(C)C(=O)c2cc(NC(=O)c3ccc(F)cc3)ccc2OC[C@H](C)N(C(=O)CN(C)C)C[C@@H]1C | -4.43%
COc1ccccc1OCC(=O)c1[nH]c(C)c(C(C)=O)c1C | -10.2%
Cc1cccc2cc3c(N)c(C#N)sc3nc12 | -1.38%
O=C1CCCc2c1[nH]c1ccc(Cl)cc21 | 6.7% [at 16 µM]
O=C(NNS(=O)(=O)c1ccc(F)cc1F)C1Cc2c(ccc3ccccc23)O1 (centres undefined) | -1.4%
C[C@@H]1CN([C@H](C)CO)C(=O)c2cc(NC(=O)Nc3ccccc3)ccc2O[C@@H]1CN(C)S(=O)(=O)c1ccccc1 | -5%
COc1ccc(S(=O)(=O)Nc2ccc3c(c2)CC(=O)N([C@@H](C)CO)C[C@H](C)[C@H](CN(C)S(=O)(=O)c2ccc(C)cc2)O3)cc1 | -4.93%
C[C@@H]1CN([C@@H](C)CO)S(=O)(=O)c2ccc(-c3ccccc3)cc2O[C@H]1CN(C)S(C)(=O)=O | -14.9%
Cc1ccc(S(=O)(=O)N(C)C[C@H]2Oc3cc(-c4cccc(F)c4)ccc3S(=O)(=O)N([C@H](C)CO)C[C@H]2C)cc1 | -24.6%
COc1ccc([C@@H]2[C@@H]3C(=O)N(C(C)(C)C)C(=O)[C@@H]3[C@]3(CC(C)C)C(=O)N(c4cccc(Br)c4)C(=O)N23)cc1 | 1.72%
COc1ccc(Cn2nnnc2C(c2cc3cccc(C)c3[nH]c2=O)N2CCOCC2)cc1 (centres undefined) | -2.74%
COc1ccc(C(C(=O)NC2CCCC2)N(C(=O)c2ccoc2C)c2ccc(C)cc2)cc1 (centres undefined) | -24%
O=C(NCc1ccco1)c1ccc(Cn2c(=O)c3ccccc3n(Cc3cccc(F)c3)c2=O)cc1 | 3.08%
CCC(=O)N(C)C(c1ccccc1Cl)c1nnnn1-c1c(C)cccc1C (centres undefined) | -15.6%
CCCCCCOc1ccc(OC(=O)c2ccncc2)cc1 | -12.3%
O=C(Nc1ccc(CN2CCS(=O)(=O)CC2)cc1)c1ccc(C(F)(F)F)cc1 | -21.8%
C[C@@H]1CNC(=O)c2c(C(=O)N(C)Cc3ccccc3)ncn21 | -18.7%
O=C1[C@H]2[C@@H](C3CC3)N3C(=O)CN(CC4CC4)C(=O)[C@@]3(Cc3ccccc3)[C@H]2C(=O)N1c1ccccc1 | 0.041%
CC1(C(=O)N/N=C/c2ccc3c(c2)OCO3)CC1(Br)Br (centres undefined) | 1.88%
Cc1ccsc1/C=N/Nc1cccc(C(=O)O)c1 | -7.18%
CC1(C(=O)N/N=C/c2cc3c(cc2Br)OCO3)CC1(Br)Br (centres undefined) | -5.08%

Compound | activity change, negative = cytotoxicity
COc1cc(/C=N/NS(=O)(=O)c2ccc(C)cc2)ccc1OCc1ccc(C(=O)O)cc1 | 4.25%
CCCn1c(=S)[nH]c2cc(C(=O)N3CCCC(C(=O)OCC)C3)ccc2c1=O (centres undefined) | -16.8%
Cc1cc(C(=O)CN2C(=O)c3ccccc3S2(=O)=O)c(C)n1CC1CCCO1 (centres undefined) | 7.48%
O=C(NC1=NCCS1)C1COc2ccccc2O1 (centres undefined) | -11.6%
O=C(Nc1ccc(S(=O)(=O)N2CCCC2)cc1)c1ccc(CN2CCOCC2)cc1 | -13.1%
COC(=O)c1ccc(NC(=O)c2ccc(CN3CCOCC3)cc2)cc1 | -6.47%
O=S(=O)(c1ccc(Cl)cc1)N1CCCN(c2nc3ccc(Cl)cc3s2)CC1 | -15.6%
O=C(CC1C(=O)NCCN1Cc1cccc(F)c1)NC1CCCCC1 (centres undefined) | 0.283%
CC(C)(C)c1ccc(OCCC(=O)Nc2cccc(S(=O)(=O)N3CCOCC3)c2)cc1 | -11.4%
COc1ccc(NC(=O)Nc2ccc3c(c2)N(C)C(=O)CS3)cc1Cl | -20.2%
CCOc1ccccc1N(C(=O)CNC(=O)c1ccco1)C(C(=O)NC1CCCC1)c1cccnc1 (centres undefined) | -6.89%
CCOc1ccc(S(=O)(=O)NCc2ccncc2)cc1 | -16.8%
O=C(C[C@@H]1C[C@H]2c3cc(NC(=O)C4CCOCC4)ccc3O[C@H]2[C@H](CO)O1)NCc1ccccc1F | -1.23%
CC(C)NC(=O)Nc1ccc2c(c1)C(=O)N([C@@H](C)CO)C[C@@H](C)[C@@H](CN(C)C(=O)CCC(F)(F)F)OCCCC[C@@H](C)O2 | -0.148%
CO[C@H]1CN(C)C(=O)c2cc(NC(C)=O)ccc2OC[C@@H](C)N(Cc2nccs2)C[C@H]1C | -4.5%
COc1ccccc1NC(=O)N[C@@H]1C=C[C@H](CC(=O)NCc2ccc(Cl)c(Cl)c2)O[C@@H]1CO | -8.5%
CC(NC(=O)CN(C)CC(=O)Nc1ccc(Cl)c(C(F)(F)F)c1)c1ccccc1 (centres undefined) | -20.4%
Cc1cccc(N2C(=O)N3[C@H](c4ccc(Br)cc4)[C@@H]4C(=O)N(C(C)(C)C)C(=O)[C@@H]4[C@]3(C)C2=O)c1 | -2.6%
COc1cc2c(c(OC)c1OC)[C@@]1(c3ccccc3)CCCC[C@H]1[C@@H]2NC(=O)C(F)(F)F | -4.67%
Cc1ccccc1OCCCCn1cnc2ccccc21 | -3.25% [at 16 µM]
CC[C@]1(C(=O)OC)[C@H]2C(=O)N(Cc3ccccc3)C(=O)[C@H]2[C@H]2CN=C(SCc3ccccc3)N21 | -11.6%
